High-throughput results (PubChem BioAssay)
Shown are actives, neighbours in structure and some others; about 2.7% of the full set was active somewhere.
PfGluPho inh = PfG6PD (Plasmodium falciparum) enzyme inhibition; AID 504690; PfGluPho enzyme, NADPH resazurin-diaphorase fluorescence; inhibition, % at 20 µM; 350,000 compounds, 0.78% hits;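 active = inhibition reaching at least a set limit at 20 µM in the primary screen, cut at about 59% in these data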;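 also: 0% = DMSO wells with substrate and 100% = DMSO wells lacking glucose-6-phosphate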
Neddylation inh = cullin neddylation inhibition | P61081+Q13564 | 360,000 compounds, 0.58% hits | TR-FRET cullin neddylation, biochemical | calls only at 25 µM | AID 651699; in the data active = inhibition above about 36%
proKLK7 act = activators of human kallikrein-7 zymogen | purified proKLK7, EDANS-DABCYL substrate fluorescence; 100% is mature enzyme control, 0% vehicle | activation, % at 7 µM | AID 652039 | P49862 | 370,000 compounds, 0.9% hits;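 active = activation above the mean of all tested compounds plus 3 SD, computed per campaign excluding outliers beyond control limits, cut at about 13% in these data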
Target sequence (P49862 whole entry, looked up): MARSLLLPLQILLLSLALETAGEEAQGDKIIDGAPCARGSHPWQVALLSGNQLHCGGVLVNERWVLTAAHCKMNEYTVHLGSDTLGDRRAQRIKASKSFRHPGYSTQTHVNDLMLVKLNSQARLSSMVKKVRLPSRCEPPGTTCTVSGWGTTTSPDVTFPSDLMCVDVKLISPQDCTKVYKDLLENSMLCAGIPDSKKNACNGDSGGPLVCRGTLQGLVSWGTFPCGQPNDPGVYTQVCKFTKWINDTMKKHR
FAS TE block = blocks the thioesterase domain of human fatty acid synthase; P49327; recombinant FAS-TE, OMFH fluorogenic substrate, fluorescence endpoint; 360,000 compounds, 0.67% hits; inhibition, % at 15 µM;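 active = compounds whose normalised, plate-corrected inhibition of enzyme fluorescence in the single-dose primary screen is 50% or more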;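 also: 0% = DMSO with enzyme and 100% = substrate without enzyme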
Neddyl inh conf = cullin neddylation inhibition, confirmation; TR-FRET cullin neddylation biochemical assay; shares compounds with Neddylation inh; AID 652217; calls only at 25 µM; 1,800 compounds, 13% hits; in the data active = inhibition above about 40%;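 also: neddylation substrate is the cullin 1 ring ligase complex with SKP2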
Starred values were filed as active, the others as inactive; i = inactive; . = no result given; + = active, no number.

SMILES	PfGluPho inh	Neddylation inh	proKLK7 act	FAS TE block	Neddyl inh conf
COC(=O)[C@]12C[C@H](CC(=O)NCc3ccc(C)o3)C(=O)N(Cc3cccc4ccccc34)C1=C[C@H](C(C)C)O[C@@H]2C1CC1	.	.	0	.	.
COc1ccc(-c2cc(C(=O)N3CCCCCC3)c3cc(C)ccc3n2)cc1	16	.	-90	13	.
O=C(NCCO)c1ccc2c3n(nc2c1)-c1ccccc1CO3	7	+	5	-11	i
CS(=O)(=O)OC12CCCN(C1)/C(=C/c1ccc(Cl)cc1)C2 (stereo unspecified)	.	.	0	.	.
Cc1ccc(OCC(C)CN2CCC(C(O)(c3ccccc3)c3ccccc3)CC2)cc1 (stereo unspecified)	.	.	0	.	.
N#CCSc1nc(-c2ccccc2)cs1	10	i	0	-4	.
O=C(CN1C(=O)c2cccc([N+](=O)[O-])c2C1=O)N1CCN(S(=O)(=O)c2ccccc2)CC1	-10	i	0	27	.
O=C(O)c1ccc(N/N=C/c2cn(Cc3ccc(F)cc3)c3ccccc23)cc1	-22	+	-3	9	.
COc1ccc(NC(=O)Nc2ccc(O)c3ccccc23)cc1	72*	.	-1	.	.
c1ccc(CCc2nn3c(-c4ccncc4)nnc3s2)cc1	35	i	0	5	.
C#CCN(Cc1ccco1)C(=O)c1nnc2c3ccccc3n(S(=O)(=O)c3ccc(C)cc3)c2n1	.	.	-1	.	.
COc1ccc(N(C(=O)c2snc(C(N)=O)c2N)C(C(=O)NCc2ccccc2)c2ccc(O)cc2)cc1OC (stereo unspecified)	7	i	0	14	.
CC(=O)c1ccc2c3c(cccc13)CC2	16	+	-11	1	i
COC(=O)c1cc2c(c3c4cc(OC)ccc4n(S(=O)(=O)c4ccc(F)cc4)c13)C(=O)N(CC(C)C)C2	.	.	1	.	.
O=[N+]([O-])c1ccc2nc(-c3ccccc3[N+](=O)[O-])[nH]c2c1	14	i	0	17	.
COc1cc2ccnc(C=NO)c2cc1OC	-5	+	-4	-14	i
COC(=O)c1cccc(N2C(=O)C[C@](Sc3ccc(OC)cc3)(C(=O)N3CCOCC3)[C@H]2c2ccc(OC)cc2)c1	.	.	1	.	.
COC(=O)C1CN(Cc2cn(Cc3ccc(F)cc3)nn2)CCS(=O)(=O)N1Cc1ccc(F)cc1 (stereo unspecified)	.	.	0	.	.
NC(=O)CSc1nnc2ccc(-c3ccc(Cl)cc3)nn12	17	+	-1	-3	i
Cc1cc(F)ccc1S(=O)(=O)Nc1ccccc1C(=O)NCc1ccccn1	-3	+	1	0	i
Clc1ccccc1-c1nn2c(Cn3cnc4ccccc43)nnc2s1	41	i	0	-4	.
O=C(Cc1cccs1)NC1CCCCN(Cc2cccc(Cl)c2)C1=O (stereo unspecified)	.	.	0	.	.
Cc1cccc(NS(=O)(=O)c2ccccc2)n1	0	+	1	-11	i
CC[C@]12CCCN3CCc4c(n(c5ccccc45)[C@](O)(C(=O)OC)C1)[C@@H]32	1	+	7	-3	i
Cc1cc(C)c(O)c(CN(C)Cc2cc(Cl)cc(Cl)c2O)c1	-4	+	0	22	i
SMILES	PfGluPho inh	Neddylation inh	proKLK7 act	FAS TE block	Neddyl inh conf
COc1ccc(-c2ccc(C(=O)NC3CCCCC3)c3occc23)c(C)c1	.	+	-1	16	i
Cn1c(=O)n(C)c2cc(S(=O)(=O)Nc3ccccc3C(=O)O)ccc21	-15	+	0	-9	i
CCCCCCn1c(=O)n2n(c1=O)[C@@H]1CN(S(=O)(=O)c3ccc(C)cc3)C[C@]1(O)[C@@H](OC(=O)NC1CCCC1)C2	30	i	0	7	.
COc1ccc(N2C(=O)c3ccccc3NC23CCCCC3)cc1	1	+	5	-4	.
COc1ccc(CCN2C(=O)COc3ccccc3C2C(=O)NCc2ccccc2)cc1OC (stereo unspecified)	.	i	0	-12	.
CCNC(=S)N(CCN(C)C)Cc1cc2cc(OCC)ccc2[nH]c1=O	2	+	7	-3	i
Nc1nc(Cl)nc2c1ncn2C1OCC(O)C(O)C1O (stereo unspecified)	5	i	0	1	.
COc1ccc(CCNC(=O)c2cc(-c3ccco3)nc3ccccc23)cc1	35	.	-1	.	.
COc1cc(F)ccc1-c1cc(C(=O)Nc2ccc(NC(C)=O)cc2)[nH]n1	.	+	-1	-3	+
COc1cc(NC(=O)N[C@@H](Cc2c[nH]c3ccccc23)C(=O)O)c(C(=O)O)cc1OC	-13	+	-2	-7	.
COc1cc(/C=N/Nc2nc(C)cc(C)n2)ccc1OC(=O)c1ccco1	5	i	0	-2	.
COc1cccc(Cn2cc(COC(=O)NCCc3ccccc3)nn2)c1	.	.	-1	.	.
O=C(COC(=O)c1ccc(F)cc1Cl)NC1CCCCCCC1	-9	i	0	14	.
O=C(CN(C(=O)c1ccc(Cl)cc1Cl)N1C(=O)C2C3C=CC(C3)C2C1=O)c1ccc(F)cc1 (stereo unspecified)	2	i	0	17	.
O=C(CCNC(=O)C1CCN(S(=O)(=O)c2ccc(F)cc2)CC1)NCc1ccccn1	-3	i	0	-5	.
COc1ccc(C2CC(c3ccccc3)Nc3nc(NC(=O)c4ccco4)nn32)cc1 (stereo unspecified)	-18	+	-3	2	i
CCN(C(=O)c1cnc(N2CCN(c3ncccn3)CC2)c2ccccc12)c1cccc(Cl)c1	25	i	0	15	.
COCc1cc(C)nc2sc(C(=O)OC)c(N)c12	3	+	2	-7	.
CC1Cc2ccccc2N1c1ncnc2nc[nH]c12 (stereo unspecified)	30	+	.	-4	.
Cc1c(C)c2cc(Cl)c(OCc3nn[nH]n3)cc2oc1=O	-9	+	1	-2	i
COC(=O)[C@]12C[C@H](CC(=O)N3CCN(C(=O)c4ccco4)CC3)C(=O)N(Cc3cccc4ccccc34)C1=C[C@H](COCc1ccccc1)O[C@@H]2C	.	.	0	.	.
COC(=O)C1=C(C)N=C2SC(C#N)=C(N)N2C1c1ccc(OCc2ccccc2)cc1 (stereo unspecified)	-12	+	0	17	i
Cc1ccc2nc(-c3ccco3)c(Nc3ccccc3)n2c1	5	.	0	-6	.
COc1ccc(C(C(=O)NCc2ccccc2)N(C(=O)c2snc(C(N)=O)c2N)c2ccccc2OC)cc1OC (stereo unspecified)	9	+	-4	4	.
c1ccc(Cn2c(SC3CCCCC3)nnc2-c2cccnc2)cc1	.	.	0	.	.
COc1ccc(C)cc1NC(=O)c1nn(-c2ccccc2)cc1OC	47	+	-1	18	i
C=CCN1C(=O)[C@@H](CC(=O)NCCCCc2ccccc2)[C@]2(C(=O)OC)CCCCC=C12	.	.	0	.	.
